From PubChem BioAssay (NCI) come the findings set out here.

Test systems include T-47D breast; BT-549 breast; MDA-MB-435 melanoma; SW-620 colon; MCF7 breast; HCT-116 colon; HCC-2998 colon; KM12 colon.
What all share (experiment): NCI-60 one-dose screen, 48 h (100 = growth as untreated, 0 = no growth, -100 = all killed)
Holding throughout (settings): 10 µM unless noted

Where “and” joins values, the source holds several entries; their conditions need not be identical. Identical values can stand only once. The panel holds about 83,000 compounds, 20% with a hit somewhere; the sample as a whole holds those more often.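 Percent growth is the endpoint: 0 to 100 indicates growth inhibition (40 means 60% inhibition), 0 means no net growth, and negative values indicate cell death.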 A number with no mark means an inactive call. Calls of active or inactive are those of the source. The calls were made as follows: active = growth percent below 10; inactive = the rest.

For `CCOc1cc(F)c([N+](=O)[O-])cc1[N+](=O)[O-]`, the growth was 24.5% in the assay with T-47D breast; 87.3% with BT-549 breast; 37.2% with MDA-MB-435 melanoma; 19.8% with SW-620 colon; 15.9% in the assay with MCF7 breast; 9.26% (active) in the assay on HCT-116 colon. Further, the growth in the assay with HCC-2998 colon is 98.7%; in the assay on KM12 colon, -44.7% (active).
Turning to `CN(C)c1ccc(/C=C/c2cc[n+](C)c(/C=C/c3ccc(N(C)C)cc3)c2)cc1`, the growth is -2.17% (active) in the assay on T-47D breast; 18.9% with BT-549 breast; -48.7% (active) in the assay with MDA-MB-435 melanoma; 9.01% (active) in the assay on SW-620 colon; -6.46% (active) in the assay with MCF7 breast; 9.38% (active) in the assay with HCT-116 colon. Besides, the growth with HCC-2998 colon is 12.4%; with KM12 colon, -55.6% (active).
Take `CCc1cnc2ccccc2c1/C=C/c1ccc(N(C)C)cc1`: the growth is 31.3% in the assay on T-47D breast; 49.8% in the assay with BT-549 breast; 7.56% (active) in the assay with MDA-MB-435 melanoma; 32.1% in the assay with SW-620 colon; 20% in the assay on MCF7 breast; 24.6% in the assay with HCT-116 colon. Moreover, the growth was 68.4% in the assay on HCC-2998 colon and 25.5% with KM12 colon.
Turning to `COc1ccc(/C=C2/C(=O)ON=C2C)cc1`, the growth in the assay on T-47D breast was 93%; in the assay with BT-549 breast it was 107%; in the assay with MDA-MB-435 melanoma, 109%; with SW-620 colon, 103%; in the assay on MCF7 breast, 106%; in the assay with HCT-116 colon it was 112%. Also, the growth in the assay on HCC-2998 colon is 103%; in the assay with KM12 colon it was 113%.
For the molecule `Cc1ccc(NC2=CC(=O)C(=O)c3ccccc32)cc1`, the growth is 21.1% in the assay on T-47D breast; -41.1% (active) with BT-549 breast; -80.5% (active) with MDA-MB-435 melanoma; -19.6% (active) in the assay with SW-620 colon; -57.4% (active) with MCF7 breast; -26.9% (active) in the assay with HCT-116 colon. Also, the growth in the assay with HCC-2998 colon was 28.4%; in the assay on KM12 colon, 22.1%.
As to `C=C(C(N)=O)C(N)C(=O)O` (stereo not drawn), the growth is 106% in the assay on T-47D breast; 108% in the assay on BT-549 breast; 123% in the assay on MDA-MB-435 melanoma; 109% in the assay on SW-620 colon; 102% in the assay on MCF7 breast; 92.4% with HCT-116 colon. In addition, the growth with HCC-2998 colon is 108%; in the assay on KM12 colon it was 95.9%.
Consider `Oc1ccc2c(c1)CCc1ccccc1-2`, for which the growth in the assay with T-47D breast is 86.3%; in the assay with BT-549 breast, 106%; in the assay with MDA-MB-435 melanoma, 96.6%; in the assay with SW-620 colon, 103%; in the assay with MCF7 breast it was 103%; in the assay on HCT-116 colon, 97.7%. The figures for the growth with HCC-2998 colon and in the assay with KM12 colon were 102% and 113%, respectively.
For `OC(c1cc(-c2ccc(C(F)(F)F)cc2)nc(C(F)(F)F)c1)C1CCCCN1` (stereo not drawn), the growth in the assay on T-47D breast is -69.2% (active) and -89.5% (active) and -17.2% (active); in the assay with BT-549 breast it was 52.1% and 93.5% and 85.3%; in the assay on MDA-MB-435 melanoma, -63% (active) and -91.8% (active) and 6.26% (active); in the assay on SW-620 colon, -80.4% (active) and -84.6% (active) and -55.6% (active); in the assay on MCF7 breast, -88% (active) and -86.5% (active) and -59.3% (active); with HCT-116 colon, -82% (active) and -96.2% (active) and 3.87% (active). For the same molecule, the growth in the assay with HCC-2998 colon was -66.8% (active) and -95% (active) and -74.6% (active); in the assay with KM12 colon it was -80.1% (active) and -85.2% (active) and -62.3% (active).
With `Cc1cc(C(=C2C=CC(=Nc3ccccc3)C=C2)c2ccc(Nc3ccccc3)cc2)ccc1N`, the growth with T-47D breast is -50.1% (active); in the assay with BT-549 breast, -88.9% (active); in the assay with MDA-MB-435 melanoma, -68% (active); in the assay with SW-620 colon, -70.4% (active); in the assay on MCF7 breast, -44.3% (active); in the assay with HCT-116 colon, 0.559% (active). The figures for the growth in the assay with HCC-2998 colon and in the assay on KM12 colon were -90.7% (active) and -89.2% (active), respectively.
Turning to `O=C(O)c1cc2c(s1)C(=O)c1sccc1C2=O`, the growth in the assay on T-47D breast is 36%; in the assay on BT-549 breast it was -89.8% (active); in the assay on MDA-MB-435 melanoma it was -99.6% (active); in the assay on SW-620 colon, -3.95% (active); in the assay on MCF7 breast, -56.6% (active); in the assay on HCT-116 colon, -27.7% (active). For the same molecule, the growth in the assay with HCC-2998 colon was 8.88% (active); with KM12 colon, 79.9%.
As to `CC(=O)c1c(O)c(C)c(O)c2c1OC1=CC(=O)C(C(C)=O)C(=O)C12C` (stereo not drawn), the growth in the assay on T-47D breast is 102%; in the assay on BT-549 breast, 55.8%; with MDA-MB-435 melanoma, 78.5%; in the assay with SW-620 colon it was 74.7%; with MCF7 breast, 128%; in the assay with HCT-116 colon it was 94%. In addition, the growth is 58.1% in the assay with HCC-2998 colon and 72.6% with KM12 colon.
On to `CCC1C[N+]2=C(c3cc(OC)c(OC)cc3CC2)c2c1cc1n2CCc2cc(OC)c(OC)cc2-1` (stereo not drawn), for which the growth with T-47D breast is 6.69% (active); with BT-549 breast, 26.7%; in the assay with MDA-MB-435 melanoma, 5.51% (active); in the assay on SW-620 colon it was 48.8%; in the assay on MCF7 breast, 9.71% (active); in the assay on HCT-116 colon it was 40.4%. For the same molecule, the figures for the growth in the assay with HCC-2998 colon and in the assay with KM12 colon were 34% and 7.73% (active), respectively.
For `Nc1cc(-c2ccccc2)ccc1O`, the growth in the assay with T-47D breast is 88.3%; in the assay on BT-549 breast, 79.3%; in the assay on MDA-MB-435 melanoma it was 111%; in the assay on SW-620 colon, 121%; in the assay with MCF7 breast, 102%; in the assay on HCT-116 colon it was 98.1%. Further, the growth in the assay with HCC-2998 colon was 83.8%; with KM12 colon, 102%.
Turning to `Cc1cc(C)c(C#N)c(Sc2nc(C)c([N+](=O)[O-])c(C)c2C#N)n1`, the growth is 68.7% in the assay with T-47D breast; 43.1% in the assay on BT-549 breast; 42.9% in the assay with MDA-MB-435 melanoma; 19.2% in the assay on SW-620 colon; 26.4% with MCF7 breast; 9.65% (active) in the assay with HCT-116 colon. Further, the growth in the assay on HCC-2998 colon is 100%; in the assay with KM12 colon, 60.8%.
Turning to `COc1ccc(C(OCC2OC(n3ccc(NC(=O)c4ccccc4)nc3=O)C(O)C2O)(c2ccccc2)c2ccccc2)cc1` (stereo not drawn), the growth is 40.2% in the assay with T-47D breast; 44.3% in the assay with BT-549 breast; 31.1% in the assay on MDA-MB-435 melanoma; 56% in the assay on SW-620 colon; 13.3% with MCF7 breast; 3.43% (active) in the assay with HCT-116 colon. Also, the growth with HCC-2998 colon is 75.8%; in the assay with KM12 colon, 19.2%.
As for `Cc1cc(I)nc2ccccc12`, the growth was 95.8% in the assay with T-47D breast; 104% with BT-549 breast; 112% in the assay on MDA-MB-435 melanoma; 107% in the assay on SW-620 colon; 101% in the assay with MCF7 breast; 106% in the assay with HCT-116 colon. The growth in the assay on HCC-2998 colon was 103%; in the assay with KM12 colon, 115%.
Consider `CCc1cccc(CC)c1N1C(=O)C=CC1=O`, for which the growth with T-47D breast is 102%; in the assay with BT-549 breast it was 116%; in the assay with MDA-MB-435 melanoma it was 111%; with SW-620 colon it was 108%; in the assay with MCF7 breast it was 110%; in the assay on HCT-116 colon, 88.5%. Besides, the values for the growth in the assay on HCC-2998 colon and with KM12 colon were 117% and 110%, respectively.
Regarding `CCC[CH2][Sn]1([CH2]CCC)[O]C2C(CO)OC(n3ccc(N)nc3=O)C2[O]1` (stereo not drawn), the growth was -68.8% (active) with T-47D breast; -85.2% (active) in the assay on BT-549 breast; -75.5% (active) with MDA-MB-435 melanoma; -77.1% (active) with SW-620 colon; -92.2% (active) in the assay with MCF7 breast; -73.6% (active) with HCT-116 colon. Besides, the growth in the assay with HCC-2998 colon was -19.2% (active); in the assay on KM12 colon, 7.12% (active).
As for `S=C1SCN(Cc2cccs2)CN1Cc1cccs1`, the growth in the assay on T-47D breast was 56.5%; in the assay with BT-549 breast it was 98.5%; in the assay with MDA-MB-435 melanoma, 93.3%; in the assay with SW-620 colon it was 82.4%; in the assay on MCF7 breast, 43.9%; in the assay on HCT-116 colon, 99.4%. Besides, the growth was 116% in the assay on HCC-2998 colon and 91.2% in the assay on KM12 colon.
Consider `O=C1C=CC(=O)N1c1ccccc1`, for which the growth is 99.8% in the assay on T-47D breast; 97.1% in the assay with BT-549 breast; 109% with MDA-MB-435 melanoma; 80.9% in the assay with SW-620 colon; 106% with MCF7 breast; 75.1% in the assay on HCT-116 colon. The growth was 98.7% in the assay on HCC-2998 colon and 103% in the assay on KM12 colon.
On to `COc1ccc2c(c1)c(CC(=O)O)c(C)n2C(=O)c1ccc(Cl)cc1`, for which the growth in the assay on T-47D breast is 107%; in the assay with BT-549 breast it was 66.9%; in the assay with MDA-MB-435 melanoma it was 96.8%; in the assay with SW-620 colon, 98.8%; with MCF7 breast, 83.7%; in the assay on HCT-116 colon, 95.2%. The growth in the assay with HCC-2998 colon is 108%; in the assay with KM12 colon, 99.2%.
For the molecule `CN(C)c1ccc(/C=C/c2nccc3ccccc23)cc1`, the growth in the assay on T-47D breast is 40.2%; in the assay on BT-549 breast, 84.1%; in the assay on MDA-MB-435 melanoma it was 55.7%; in the assay on SW-620 colon, 84.1%; with MCF7 breast, 30.6%; in the assay on HCT-116 colon, 81.5%. Moreover, the results for the growth in the assay with HCC-2998 colon and in the assay with KM12 colon were 82.9% and 73.3%, respectively.
For `Oc1cc(Cl)ccc1Cc1ccc(Cl)cc1O`, the growth was 29.2% in the assay with T-47D breast; 33.9% in the assay with BT-549 breast; 46.2% with MDA-MB-435 melanoma; 81.2% with SW-620 colon; 68.3% in the assay with MCF7 breast; 41.7% in the assay with HCT-116 colon. The figures for the growth in the assay on HCC-2998 colon and in the assay with KM12 colon were 88.1% and 98.7%, respectively.
Take `CCCCCCCCCCCC[n+]1ccc2ccccc2c1`: the growth was 5.61% (active) in the assay with T-47D breast; -73.4% (active) with BT-549 breast; -69.6% (active) with MDA-MB-435 melanoma; -30% (active) with SW-620 colon; -10.3% (active) in the assay with MCF7 breast; -74.7% (active) in the assay with HCT-116 colon. The growth with HCC-2998 colon was -84.7% (active); in the assay on KM12 colon, -89.2% (active).
As to `CC1=CC(=O)C=CC1(C)C(Cl)(Cl)Cl` (stereo not drawn), the growth in the assay with T-47D breast was 89.8%; in the assay on BT-549 breast it was 103%; with MDA-MB-435 melanoma, 105%; in the assay with SW-620 colon, 96.7%; in the assay with MCF7 breast, 92.6%; with HCT-116 colon it was 89.9%. Further, the growth in the assay with HCC-2998 colon was 98.6%; with KM12 colon it was 108%.
As for `OC(CSc1ccccc1)CN1CCN(c2ccc(Cl)cc2)CC1` (stereo not drawn), the growth in the assay with T-47D breast was 95.9%; in the assay with BT-549 breast, 102%; in the assay on MDA-MB-435 melanoma, 105%; in the assay with SW-620 colon, 105%; in the assay with MCF7 breast it was 98%; in the assay with HCT-116 colon, 90.2%. Also, the growth in the assay with HCC-2998 colon is 95.3%; in the assay on KM12 colon, 110%.
